# Assay results as given in PubChem BioAssay AID624111 (Johns Hopkins Ion Channel Center, 2012).
# Out of some 4,000 compounds screened, about 60 (2%) were called active.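 How the source made its calls: active means duplicate-averaged calcium fluorescence ratio at least three times the standard deviation of buffer wells, a nonspecific response in parental cells; inactive means the rest.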 The entries come from a sample that favours actives as a whole.
# Assay: calcium flux effects in cells lacking MrgX1 – parental HEK293 cells, Fluo-4 calcium flux, counter-screen for MrgX1 antagonist project, confirmation (AID 624111)
# Settings: parental HEK293, Fluo-4 calcium fluorescence, FDSS; at 10 µM
row,Compound,fluorescence ratio F(max-min)/F0
1,COc1cc(C2/C(=C(\O)c3ccc4c(c3)CC(C)O4)C(=O)C(=O)N2Cc2ccco2)ccc1O (stereo not drawn),inactive
2,O=c1cc(CSc2ccccn2)nc(N2CCN(c3ccccc3)CC2)[nH]1,inactive
3,CC(C)NC(=S)Nc1cccc2cnccc12,inactive
4,Cc1ccnc(-n2sc3ccccc3c2=O)n1,inactive
5,Cc1cc2ncn(CCCCOc3ccccc3)c2cc1C,inactive
6,COC(=O)c1c(NC(=O)c2c(Cl)cnn2C)sc(C)c1C,inactive
7,CCN(CC)CC(=O)Nc1nn(-c2ccccc2)nc1C(N)=O,inactive
8,Cc1cccn2c(=O)c(/C=C3\SC(=S)N(CC(C)C)C3=O)c(NCCCOC(C)C)nc12,0.164 (active)
9,CCOC(=O)c1[nH]c2ccc(C)cc2c1N=C(C)N(C)C,inactive
10,O=C(COC(=O)c1ccc(NS(=O)(=O)c2cccs2)cc1O)Nc1ccc(F)cc1,inactive
11,OCc1ccc(OCCCOc2cccc3cccnc23)cc1,inactive
12,Cc1ccc(OC(=O)c2cc3ccccc3o2)cc1,inactive
13,Cc1cc(C)n(CCNC(=O)CC2C(=O)NCCN2Cc2ccc(C)o2)n1 (stereo not drawn),inactive
14,O=C(Oc1ccc(C(=S)N2CCOCC2)cc1)c1ccc(F)cc1,inactive
15,CCSc1nsc(NC(=O)Nc2cccc(C(C)=O)c2)n1,inactive
16,CC(=O)N(C1=C(Cl)C(=O)c2ccccc2C1=O)c1ccc(C(=O)O)cc1,inactive
17,CC(C)CNc1ncnc2c1cnn2Cc1ccc(Cl)cc1,inactive
18,O=C1C(=O)N(CC2COc3ccccc3O2)c2ccccc21 (stereo not drawn),inactive
19,CCCc1cc(=S)n2c([nH]c3ccccc32)c1C#N,inactive
20,CC1(C(=O)O)CCC(C(=O)Nc2ccc(Cl)c(Cl)c2)C1(C)C (stereo not drawn),inactive
21,Cc1[nH][nH]c(=O)c1C(c1ccc(-c2ccc(Cl)cc2)o1)c1c(C)[nH][nH]c1=O,inactive
22,CCc1ccc2nc3sc(C(=O)Nc4nnc(CC)s4)c(N)c3cc2c1,0.589 (active)
23,Cc1ccc(-n2cnc3ncnc(-c4ccccc4)c32)cc1,inactive
24,Clc1ccc(C=NC23CN4CN(CN(C4)C2)C3)cc1,inactive

row,Compound,fluorescence ratio F(max-min)/F0
1,c1ccc(-c2[nH]ncc2-c2nc3ccccc3[nH]2)cc1,inactive
2,FC(F)(F)c1cc(-c2cccs2)nc(NCc2ccco2)n1,inactive
3,S=C(NCc1ccc(Cl)cc1)NC12CC3CC(CC(C3)C1)C2,inactive
4,COc1ccc(Cc2nc(-c3ccccn3)no2)cc1OC,inactive
5,CCOc1ccc(C(=O)NC2CCN(S(=O)(=O)CC)CC2)cc1,inactive
6,O=C(CSc1ncccn1)NC(=O)NCc1ccccc1,inactive
7,C=CCNC(=O)c1csc(-c2ccccc2)n1,inactive
8,CCCCC(=O)NNC(=S)NC(=O)C(c1ccccc1)c1ccccc1,inactive
9,O=C1CCCN1CCCNC(=S)Nc1ccc(F)c(Cl)c1,inactive
10,CCOc1ccc2nc(/N=C/c3nc(-c4ccccc4)oc3O)sc2c1,0.438 (active)
11,CCc1nnc(NC(=O)CSc2nc3c(c(=O)n2-c2ccccc2OC)SCC3)s1,inactive
12,CCC1CCCCN1CCNC(=O)c1[nH]c(C)c(C(C)=O)c1C (stereo not drawn),inactive
13,CCOC(=O)c1c(C)[nH]c(=S)c(C#N)c1-c1ccccc1,inactive
14,O=C(CN1CCN(c2ccc(Cl)cc2)CC1)N1CCCC1,inactive
15,COc1cccc(CCNC(=O)COc2cccc3c2OC(C)(C)C3)c1,inactive
16,Cc1c(C)c2c(OCC(=O)N[C@@H](C(=O)O)c3ccccc3)cc3c(c2oc1=O)CCC(C)(C)O3,inactive
17,Cc1cc(Br)ccc1NC(=O)c1cnc(N2CCN(c3ccccn3)CC2)c2ccccc12,inactive
18,CN1/C(=C\C=C2\N=C(c3ccc(F)cc3)OC2=O)C(C)(C)c2ccccc21,inactive
19,CN(c1cccc(NC(=O)Nc2ccc(Cl)cc2)c1)S(C)(=O)=O,inactive
20,Cc1ccc(C(C(=O)NC2CCCCC2)N(C(=O)c2csnn2)C2CC2)o1 (stereo not drawn),inactive
21,Cc1cccc(NC(=O)COc2ccccc2C)n1,inactive
22,COc1cccc(CNC(=O)C2CCN(S(=O)(=O)c3cccc4cccnc34)CC2)c1,inactive
23,Cc1cc(Nc2cc(N3CCN(C)CC3)nc(Sc3ccc(NC(=O)C4CC4)cc3)n2)n[nH]1,inactive
24,CCc1cc2c(SCC(=O)Nc3ncc(Cl)c(C)c3Cl)ncnc2s1,inactive

row,Compound,fluorescence ratio F(max-min)/F0
1,COc1ccc(OC)c(C(=O)c2ccc(Cl)cc2)c1,inactive
2,Cc1ccc(Cc2cnc(N)s2)o1,inactive
3,COc1ccc(Nc2nnc(C)c3ccccc23)cc1,inactive
4,Cc1cccc(-n2c(Cc3cc(=O)[nH]c(=O)[nH]3)nnc2SC(C)C)c1,inactive
5,CCc1ccc(N(CC(=O)Nc2sc3c(c2C(=O)OC)CCCC3)S(C)(=O)=O)cc1,inactive
6,O=C(CN1CCN(c2ccccn2)CC1)NC1CCCCC1,inactive
7,O=C(COc1ccc(Cl)cc1)NC(=S)Nc1ccccc1N1CCOCC1,inactive
8,COC(=O)c1ccc(C2C3=C(Nc4nnnn42)c2ccccc2OC3)cc1 (stereo not drawn),inactive
9,CCCc1nc2c(c(=O)c3ccccc3n2C)c(=O)n1C1CCCCCC1,inactive
10,C(=N\n1cnnc1)/c1cccnc1,inactive
11,Cc1onc(-c2ccccc2)c1C(=O)NNC(=S)NC(=O)c1ccc(F)cc1,inactive
12,O=C(Nc1ccccc1N1CCCCC1)c1ccc2nccnc2c1,inactive
13,O=c1c2cc(Br)ccc2nc(-c2cccc(Cl)c2)n1O,inactive
14,CC(C)CC(=O)NC(=S)NNC(=O)c1cccc([N+](=O)[O-])c1,inactive
15,Cc1ccc(-c2nn(C(C)(C)C)c3ncnc(N)c23)cc1,inactive
16,CCOC(=O)Nc1ccc2c(c1)N(C(=O)CCN1CCN(CCO)CC1)c1ccccc1CC2,inactive
17,COc1ccc(C(=O)NC(=S)NC2CCCCC2)cc1,inactive
18,COc1ccc(C(=O)NC(=S)NNC(=O)CCc2ccccc2)cc1,inactive
19,COC(=O)Cc1cc(=O)n(-c2nc3ccccc3s2)[nH]1,inactive
20,COc1ccc(NC(=O)c2cc(-c3ccc(C)o3)nc3ccccc23)cc1,inactive
21,Cc1cccc(Cn2cnc3c(N)c(C)c(C)cc32)c1,inactive
22,O=C(NC1CCCCC1)C1c2ccccc2C(=O)N1Cc1ccco1 (stereo not drawn),inactive
23,CCC(C)Sc1nc(C)nc2c1c(=O)n(C)c(=O)n2C (stereo not drawn),inactive
24,CCc1cc(=O)oc2cc(C)cc(OCC(=O)N3CCC[C@@H]3C(=O)O)c12,inactive

row,Compound,fluorescence ratio F(max-min)/F0
1,Cc1cc(=O)oc2cc(NC(=O)C3CC(=O)N(Cc4ccccc4)C3)ccc12 (stereo not drawn),inactive
2,O=C(Nc1ccc(Br)cc1F)C1CC(=O)N(C2CCCCC2)C1 (stereo not drawn),inactive
3,OCCn1c(-c2ccccc2)csc1=Nc1ccccc1,inactive
4,O=C(CCN1CCc2ccccc2C(O)(c2ccccc2)C1)c1ccc2c(c1)OCCO2 (stereo not drawn),inactive
5,CCCCC(=O)Nc1ccc2c(c1)C(=O)NC2=O,inactive
6,Cc1nc(N2CCN(c3ccccn3)CC2)c2c(C)c(C(=O)Nc3ccc(F)c(Cl)c3)sc2n1,inactive
7,CCOC(=O)c1c(NC(=O)CNC2CCCc3ccccc32)sc(C(N)=O)c1C (stereo not drawn),inactive
8,Cc1ccc2nc(-c3ccc(NC(=O)CN(C)S(=O)(=O)c4ccccc4)cc3)sc2c1,inactive
9,O=C(Cn1c(-c2cncs2)nc2ccccc21)NC1CCCC1,inactive
10,CCCCOC(=O)CNc1nnc(SCC(=O)OCC)[nH]c1=O,inactive
11,O=C(Nc1ccccc1N1CCOCC1)c1csc2c1CCCC2,inactive
12,COc1ccc(S(=O)(=O)N2CCN(C(=O)NC3CCCCC3)CC2)cc1,inactive
13,Cc1ccc(-n2[nH]c(C)c(/C=N/N3C(=O)c4cccc5cccc(c45)C3=O)c2=O)cc1,inactive
14,COc1cccc(-c2cnc(OC(C)(C)C)nc2OC(C)(C)C)c1,inactive
15,CCOc1cc(-c2conc2N)cc(OCC)c1OCC,inactive
16,CC(C)OCCCNc1ncnc2c1[nH]c1ccc(F)cc12,inactive
17,COc1cc(C)c(C)cc1S(=O)(=O)N1CCCc2ccccc21,inactive
18,CCOC(=O)C1=C(O)CSC1=Nc1cccc(Cl)c1,inactive
19,Cc1occc1C(=O)Nc1nnc(-c2ccncc2)s1,inactive
20,O=C(Nc1ccccc1)c1nnsc1S(=O)(=O)c1ccc(Cl)cc1,inactive
21,O=C1CCCc2c1nc(-c1cccc(Cl)c1)n2O,inactive
